# Screening results: PubChem BioAssay, National Center for Advancing Translational Sciences (NCATS)
# LDHA inh – qHTS assay for inhibitors of human lactate dehydrogenase. L-lactate dehydrogenase A chain (Homo sapiens), P00338. purified LDHA, NADH/diaphorase-resazurin fluorescence; active compounds read low. activity change, % (values are at about 110 or 230 µM). 480,000 compounds, 0.15% hits; in the data active = activity change below about -30%; inconclusive = mostly about -25% to -30%;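 note: plate controls were DMSO wells for no effect and wells without enzyme for full effect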
#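 Remaining NADH was detected by diaphorase (0.133 mg/mL) converting 37 µM resazurin to fluorescent resorufin, read at 0 and 20 minutes. The preceding 5-minute room-temperature reaction used 2 nM LDHA, 0.2 mM sodium pyruvate and 0.06 mM NADH at pH 7.4.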
# PI4K2A inh – qHTS for small molecular inhibitors of PI4K2A. purified PI4K2A, ADP-Glo luminescence, 1 h; active compounds read low. activity change, negative = inhibition, % at 76.9 µM. 420,000 compounds, 0.13% hits. AID 1346378, 2018; in the data active = activity change below about -50%; inconclusive = mostly about -30% to -49%;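 note: -100% = wells without enzyme as full effect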
# Target sequence (Q9BTU6 whole entry, looked up): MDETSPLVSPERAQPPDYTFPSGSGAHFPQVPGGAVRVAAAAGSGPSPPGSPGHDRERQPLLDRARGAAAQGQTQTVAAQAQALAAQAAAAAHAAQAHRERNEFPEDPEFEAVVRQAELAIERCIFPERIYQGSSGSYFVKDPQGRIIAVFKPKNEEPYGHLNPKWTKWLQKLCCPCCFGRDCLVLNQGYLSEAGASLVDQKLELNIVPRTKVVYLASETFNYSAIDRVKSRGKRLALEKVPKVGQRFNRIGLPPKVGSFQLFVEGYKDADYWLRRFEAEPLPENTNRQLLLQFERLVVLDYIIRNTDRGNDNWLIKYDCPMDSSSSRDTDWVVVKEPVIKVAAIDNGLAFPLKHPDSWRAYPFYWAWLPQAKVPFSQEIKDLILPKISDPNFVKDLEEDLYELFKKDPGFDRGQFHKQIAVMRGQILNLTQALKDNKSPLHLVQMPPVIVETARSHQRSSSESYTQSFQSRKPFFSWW
#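 In this quantitative HTS, ADP production by PI4K2A was quantified luminescently after 1 h at ambient temperature; 100 microM adenosine served as plate-quality control.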
# Akt phos inh – HTS Assay for Inhibitors of Akt Phophorylation: Primary Screen; activity change, % for hits at 50 µM; 360,000 compounds, 0.32% hits; Neuro2A IGF-stimulated pAkt S473 HTRF, 20 min; active compounds read low; AID 651550, 2012; in the data active = activity change below about -80%; inconclusive = mostly about -51% to -80%; note: % is set by controls: 0 for no effect and ±100 for the full control effect
#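 Neuro2A cells (4,500/well, DMEM with 0.5% FBS) were treated with compound at a single 50 µM final concentration, stimulated with 6 nM IGF for 20 min at 37 °C, and lysed. Phospho-Akt Ser473 was read by HTRF as 665/615 ratio ×10^4.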
# DRD3 agonist – qHTS of D3 Dopamine Receptor Agonist: qHTS. D(3) dopamine receptor (Homo sapiens), P35462. D3R DiscoveRx beta-arrestin cells, luminescence, 90 min. max activation, %. 410,000 compounds, 0.58% hits. AID 652048, 2013; in the data active = max activation above about 30%; note: 0% is about no effect
#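 Agonist mode: compounds and dopamine controls were applied to plated cells for 90 min at 37 degrees C after an overnight attachment at 1500 cells/well. Luminescent read-out followed 30 - 60 minutes at room temperature with DiscoveRx detection reagent.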
# D3 antag – qHTS of D3 Dopamine Receptor Antagonist: qHTS; D3R cells, DiscoveRx beta-arrestin luminescence, antagonist mode; active compounds read low; AID 652054, 2013; 360,000 compounds, 2.5% hits; D(3) dopamine receptor (Homo sapiens), P35462; max response, negative = inhibition, %; in the data active = max response below about -50%; inconclusive = no clear call, values can overlap the other calls; note: % is set by controls: 0 for no effect and ±100 for the full control effect
#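 Cells plated overnight at 1500 cells/well, then exposed to library compounds with dopamine controls for 90 minutes at 37 degrees C. DiscoveRx reagent added for 30–60 minutes at room temperature; luminescence read, quantitative HTS format.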
# RGS4 inhibitor – Inhibitors of Regulator of G Protein Signaling (RGS) 4: qHTS; Regulator of G-protein signaling 4 (Homo sapiens), P49798; Transcreener GDP fluorescence polarization, RGS4-accelerated GTP hydrolysis; Potency, µM (doses to about 114 µM), without a hit: at the highest dose activity change, negative = inhibition, actives largely listed as inhibitors; 390,000 compounds, 0.039% hits; active = well fitted inhibition curve with a large enough effect; inconclusive = small, poorly fitted or top-dose-only effect; inactive = no such curve, though single readings can be large or run the other way; note: potency is the fitted concentration of half-maximal effect; % is set by controls: 0 for no effect and ±100 for the full control effect; nearly all actives have a fitted effect of over 75% in size
# Target sequence (P49798 whole entry, looked up): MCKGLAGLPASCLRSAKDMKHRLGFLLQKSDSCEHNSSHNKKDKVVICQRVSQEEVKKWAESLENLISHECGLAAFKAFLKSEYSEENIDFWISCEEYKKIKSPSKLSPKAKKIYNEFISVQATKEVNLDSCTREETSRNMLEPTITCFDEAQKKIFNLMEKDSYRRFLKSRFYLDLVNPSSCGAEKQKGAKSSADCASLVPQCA
#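 MLSMR compounds (23 nl, pin-transferred) preincubated 10 min at room temperature with a 500nM (2x) first reagent, then RGS4 at 900nM (2x) plus Transcreener GDP mix added; fluorescence polarization (620/688 nm) read before and after 90 min at 30 °C.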
# The depositor's hits bear a star; i = inactive; ? = inconclusive; · = no result shown; [ ] = remark or other dose. In the library only some 2.8% were active in any assay of this set; here they are far more common.
SMILES,LDHA inh,PI4K2A inh,Akt phos inh,DRD3 agonist,D3 antag,RGS4 inhibitor
COc1ccc(OC)c2c1C(=O)c1ccccc1C2=O,4,-1,i,-1,14,1%
N#C/C(C(=O)N1CCOCC1)=C1/SC(Cc2ccccc2)C(=O)N1c1ccccc1 (configuration not stated),-4,6,i,-4,-51*,-9%
OC1(c2ccc(Br)cc2)CCN(Cc2cccc(Br)c2)CC1,1,0,i,-17,-106*,-1%
CCSc1nnc(NC(=O)NCC(F)(F)F)s1,-2,-13,i,-14,-83*,11%
Nc1c(F)cc(F)cc1-c1ccccc1,0,·,·,·,·,·
CCN(CC)CCCN(Cc1cc2cc3c(cc2[nH]c1=O)OCO3)C(=S)NCCCOC,-3,-4,i,-11,-4,25%
COc1ccc2c(c1)C(O)(CC(=O)c1ccc(F)cc1)C(=O)N2 (configuration not stated),2,·,·,·,·,·
CC(=O)NC(C)(c1ccccc1)c1nc(-c2cncnc2)cs1 (configuration not stated),-3,0,i,-14,-60*,·
CCCCCCCCCCOc1ccc(C(=O)Oc2ccc(Cl)cc2Cc2ccccc2)cc1,4,·,·,·,·,·
CCOC(=O)C1CCCN(CC(=O)N2CCCc3c2c(=O)oc2ccc(OCc4ccccc4)cc32)C1 (configuration not stated),6,-3,·,-14,·,-14%
CCC(NC(=O)c1ccc(OC)c(OC)c1)c1cccs1 (configuration not stated),11,·,·,·,·,·
COc1ccc(/C=C/CN2CCC(C(=O)NC(c3ccc(F)cc3)c3ccc4ccccc4n3)CC2)cc1 (configuration not stated),-5,2,i,-13,-76*,·
C/C(=N/OC(=O)c1ccc(C)cc1)c1cccs1,-11,-80*,i,-1,-3,5%[11.4 µM]
CN1CCN(c2oc(-c3ccccc3)nc2S(=O)(=O)c2ccc(Br)cc2)CC1,0,1,i,-36,-67*,-4%
CC(C)OCCCNC(=O)c1cc(Nc2ccccc2)nc2ccccc12,6,·,·,·,·,·
CN(CCCOc1ccccc1F)Cc1ccccc1,-6,-7,i,-31,-85*,-9%
COC(=O)c1c(NC(=O)c2cccs2)sc2c1CCC(C)C2 (configuration not stated),-8,11,-101%*,0,5,-1%
Cc1ccccc1-n1c(=O)n(Cc2ccc(C(=O)O)cc2)c(=O)c2[nH]cnc21,-6,1,i,8,6,-6%
Cc1cn2c(=O)cc(CSc3ccccc3NC(=O)COc3ccccc3C)nc2s1,-1,·,·,·,·,·
Cc1ccc2cc(CN(C(=O)c3ccco3)c3ccccc3C)c(=O)[nH]c2c1,-3,9,-112%*,2,8,-33%
CC(C)CC(NC(=O)c1ccc(Cl)cc1)C(=O)OCC(=O)c1ccc2c(c1)NC(=O)CO2 (configuration not stated),-8,0,i,20,-73*,-7%
COc1ccc(CNc2oc(COc3ccc(C)cc3)nc2C#N)cc1,-2,·,·,·,·,·
Cc1ccc2c(c1)C(=O)C(=O)N2c1ccc(Cl)cc1,4,0,i,-56,-55*,-28%
COc1ccc(N2CCN(CC(O)COc3c(OC)cccc3OC)CC2)cc1 (configuration not stated),0,6,i,-4,-28,-19%
NC(=O)CC(CC(=O)OCc1ccccc1)c1ccccc1 (configuration not stated),-1,2,i,-5,-2,-11%
SMILES,LDHA inh,PI4K2A inh,Akt phos inh,DRD3 agonist,D3 antag,RGS4 inhibitor
COc1cccc(C(=O)Oc2cc3c4c(c2)C(C)=CC(C)(C)N4C(=O)C3=O)c1,1,12,i,-24,?,?
Cc1cc(C(C)(C)C)cc(C)c1CC1=NCCN1,-3,2,i,0,-79*,-16%[56.9 µM]
Cc1c(C(=O)Nc2cccc(C(F)(F)F)c2)oc2ccc(S(=O)(=O)N3CCOCC3)cc12,-4,-1,i,64*,6,-5%
COc1cc(OC)nc(Nc2nc(C(N)COCc3ccccc3)cs2)n1 (configuration not stated),-7,-1,i,-6,-74*,·
CN(C)[C@@H](CO)c1nnc([C@H](Cc2ccc(O)cc2)NC(=O)C2CCNCC2)o1,-1,-1,i,0,7,3%
O=C(NCCCN1CCC(Cc2ccccc2)CC1)C1CCC(=O)N1C1CCCC1 (configuration not stated),-6,2,i,-10,-118*,-2%
Cc1ccc(O)c(N=Nc2ccccc2)n1,-3,-67*,i,18,18,-16%[56.9 µM]
COc1cc2oc(=O)c(CC(=O)NCCc3ccccc3OC)c(C)c2cc1Cl,-9,·,·,·,·,·
CCOC(=O)c1c(NC(=O)COC(=O)Cn2cnc3ccccc32)sc2c1CCC(C)C2 (configuration not stated),7,-13,i,12,0,8%
CCN(CC)CCSc1nnc2c3ccccc3n(CCc3ccccc3)c2n1,-1,9,i,-2,-79*,-1%
CCC(=O)Oc1ccc(C/C(=N\O)c2ccc(O)cc2O)o1,9,0,i,56*,92,-26%
COCCN(C(=O)Cc1cccs1)C(C(=O)NCc1ccc(OC)cc1)c1ccc(C)cc1 (configuration not stated),-4,0,i,-2,12,8%
Cc1ccc(/C=N/Nc2ncc(Cl)cc2Cl)s1,4,-8,·,31*,28,3%
CCOC(=O)C1=C(C)N=c2s/c(=C\c3ccc(O)c([N+](=O)[O-])c3)c(=O)n2C1c1ccccc1OC (configuration not stated),-8,2,i,-10,-17,-7%[56.9 µM]
COCc1cc(C)nc(SCC[N+](C)(C)CC(=O)c2ccccc2)c1C#N,-10,0,i,-11,-55*,6%
Clc1ccc(COc2cccc(CNCc3ccncc3)c2)cc1,1,-3,i,40*,2,-26%
Cc1[nH]n(-c2ccccc2)c(=O)c1C(c1ccccc1C(=O)O)c1c(C)[nH]n(-c2ccccc2)c1=O,-5,2,i,-11,-27,-19%
O=C(Nc1nc(C23CC4CC(CC(C4)C2)C3)cs1)c1cccnc1,0,·,·,·,·,·
